Assay results: PubChem BioAssay
Active and inactive are the calls of the source.

Legend:
[1] = target: Albumin (Bos taurus) (UniProt P02769); experiment: bovine serum albumin binders on microarray, profiling panel, artefact control for SMM control protein annotation, biochemical, small-molecule microarray, Alexa647 label, 635/667 nm fluorescence (AID 1118); conditions: BSA-A647 binding, fluorescence 635 nm, higher = more signal;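 note: score merges 667 nm emission intensity and signal-to-noise per printed compound spot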
[2] = small-molecule microarray binders of probe aXIP, primary screen, biochemical, NeuroSMM set, 635/667 nm fluorescence (AID 1119); conditions: higher = more signal, called active from +8 up or from −8 down;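 note: probe is the protein aXip251-270 applied at 1 µg/mL to compound-printed slides; binding of probe to printed compounds measured as 667 nm fluorescence plus signal to noise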
[3] = small-molecule binders of probe aNOTCH3, primary screen, biochemical, small-molecule microarray, 635/667 nm fluorescence (AID 1120); conditions: higher = more signal;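 note: probe is a biotin-tagged antibody raised against NOTCH3 rather than NOTCH3 protein; score merges spot fluorescence near 667 nm with spot signal to noise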
[4] = small-molecule binders of probe aNOTCH2, primary screen, biochemical, small-molecule microarray, 635/667 nm fluorescence (AID 1121); conditions: higher = more signal;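 note: score merges feature fluorescence read at 667 nm with its signal to noise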
[5] = target: Carbonic anhydrase 2 (Homo sapiens) (UniProt P00918); experiment: CAII small-molecule binders, profiling panel, biochemical, small-molecule microarray, Alexa647-labelled CAII (AID 1122); conditions: CAII-A647 binding fluorescence, higher = more signal
[6] = COS7 lysate on small-molecule microarray, probe aHis, 635 nm (AID 1123); conditions: COS7 cell lysate, fluorescence, higher = more signal;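 note: z-score combines 667nm fluorescence intensity with signal-to-noise per printed compound spot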
[7] = compound binding in COS7 lysate, probe aLAP1, primary screen, cell lysate, small-molecule microarray (AID 1124); conditions: probe aLAP1, fluorescence, higher = more signal;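 note: lysate comes from COS7 cells expressing LAP1 and is applied at 0.3 µg/mL; score merges spot fluorescence near 667 nm with signal-to-noise over triplicate slides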
[8] = tested on: Sam68 (KHDRBS1); experiment: Sam68 small-molecule binders, primary screen, biochemical, small-molecule microarray, 635 nm fluorescence (AID 1125); conditions: small-molecule microarray binding, higher = more signal;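 note: score merges 667 nm channel intensity with signal to noise over triplicate slides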
[9] = tested on: Chordin-like protein 2 (CHRDL2); experiment: CHRDL2 small-molecule binders, primary screen, biochemical, small-molecule microarray, 635 nm fluorescence (AID 1126); conditions: small-molecule microarray binding, fluorescence 635 nm; higher = more signal;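 note: printed compound slides probed with Chrdl2 protein at 4 µg/mL for 1 h at 4 C; score merges 667 nm emission intensity with signal to noise over three replicate slides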
[10] = target: Concanavalin-A (Canavalia ensiformis) (UniProt P02866); experiment: ConA small-molecule binders, primary screen, artefact control for SMM control protein annotation, biochemical, small-molecule microarray, Alexa647 label, 635 nm (AID 1127); conditions: ConA-A647 binding fluorescence, higher = more signal;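 note: z combines 667 nm emission intensity with signal-to-noise across three replicate slides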
[11] = anti-His antibody binders, primary screen, artefact control for SMM control protein annotation, biochemical, small-molecule microarray, 635 nm fluorescence (AID 1128); conditions: anti-His Alexa647 antibody binding, higher = more signal;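 note: score merges feature fluorescence with signal-to-noise for each printed compound spot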
[12] = tested on: Human papillomavirus type 1a E7 protein (residues 1-88); experiment: HPV1a E7 small-molecule binders, primary screen, biochemical, small-molecule microarray, residues 1-88, 635 nm (AID 1129); conditions: small-molecule microarray binding, fluorescence 635 nm; higher = more signal
[13] = target: Focal adhesion kinase 1 (Homo sapiens) (UniProt Q05397); experiment: small-molecule microarray binders of FAK, primary screen, biochemical, 635/667 nm fluorescence, BSA, DTT (AID 1130); conditions: PTK2 binding, 635 nm fluorescence, higher = more signal;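 note: composite of spot emission at 667 nm and signal to noise over triplicate slides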
[14] = tested on: Fibrinogen (Alexa647-labelled); experiment: fibrinogen binders on compound microarrays, profiling panel, artefact control for SMM control-protein annotation, biochemical, small-molecule microarray, 635/667 nm fluorescence (AID 1131); conditions: fibrinogen-A647 binding fluorescence, higher = more signal;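 note: z-score merges 667 nm fluorescence with per-spot signal-to-noise over triplicate slides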
[15] = target: Follistatin (Homo sapiens) (UniProt P19883); experiment: follistatin binders on small-molecule microarrays, primary screen, biochemical, small-molecule microarray, 635/667 nm fluorescence (AID 1132); conditions: FST binding, 635 nm fluorescence, higher = more signal
[16] = target: Fibroblast growth factor 2 (Homo sapiens) (UniProt P09038); experiment: FGF2 binders on small-molecule microarrays, primary screen, biochemical, small-molecule microarray, 635/667 nm fluorescence (AID 1133); conditions: small-molecule microarray binding, FGF2, fluorescence 635/667; higher = more signal
[17] = mitochondrial membrane potential change in A549 cells, profiling panel, cell-based, JC-1 fluorescence, basal, 24 h, 100 nL (AID 1138); conditions: higher = more signal;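 note: A549 lung adenocarcinoma cells under basal conditions with no added stimulus; test concentration not given here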
[18] = tested on: Lefty1; experiment: Lefty1 binders on small-molecule microarrays, primary screen, biochemical, small-molecule microarray, 635/667 nm fluorescence (AID 1139); conditions: small-molecule microarray binding, fluorescence 635/667; higher = more signal
[19] = tested on: wheat germ agglutinin (Triticum aestivum), Alexa647-labelled; experiment: wheat germ agglutinin binders on compound microarrays, profiling panel, artefact control for SMM control-protein annotation, biochemical, small-molecule microarray, 635/667 nm fluorescence (AID 1140); conditions: WGA-A647 binding, 635 nm fluorescence, higher = more signal;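 note: score merges 667 nm feature emission with signal to noise over triplicate slides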
[20] = target: Luciferin 4-monooxygenase (Photinus pyralis) (UniProt P08659); experiment: firefly luciferase enzyme inhibitors, primary screen, biochemical, luminescence, purified enzyme, 2006 set (AID 1141); conditions: SteadyGlo luminescence, 30 min, higher = more signal, called active from +8 up or from −8 down;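 note: cell-free assay with purified firefly luciferase at 100 ng per well in PBS; test concentration not given here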
Chain of Luciferin 4-monooxygenase (Photinus pyralis) (P08659 whole entry, looked up): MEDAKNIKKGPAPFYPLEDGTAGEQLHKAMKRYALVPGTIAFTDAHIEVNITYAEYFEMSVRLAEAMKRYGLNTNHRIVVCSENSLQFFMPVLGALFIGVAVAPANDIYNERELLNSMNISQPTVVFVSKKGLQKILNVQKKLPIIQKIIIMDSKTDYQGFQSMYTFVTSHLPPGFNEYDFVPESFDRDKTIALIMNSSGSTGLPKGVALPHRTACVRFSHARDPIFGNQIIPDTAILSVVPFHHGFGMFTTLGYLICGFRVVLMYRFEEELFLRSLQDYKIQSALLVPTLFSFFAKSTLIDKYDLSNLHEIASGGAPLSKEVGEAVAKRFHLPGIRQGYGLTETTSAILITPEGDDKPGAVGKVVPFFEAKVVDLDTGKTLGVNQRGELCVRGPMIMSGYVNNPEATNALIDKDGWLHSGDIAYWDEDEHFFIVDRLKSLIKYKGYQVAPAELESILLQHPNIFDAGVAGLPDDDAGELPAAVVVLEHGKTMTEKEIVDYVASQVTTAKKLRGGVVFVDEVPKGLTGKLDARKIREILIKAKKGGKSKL

Chain of Follistatin (Homo sapiens) (P19883 whole entry, looked up): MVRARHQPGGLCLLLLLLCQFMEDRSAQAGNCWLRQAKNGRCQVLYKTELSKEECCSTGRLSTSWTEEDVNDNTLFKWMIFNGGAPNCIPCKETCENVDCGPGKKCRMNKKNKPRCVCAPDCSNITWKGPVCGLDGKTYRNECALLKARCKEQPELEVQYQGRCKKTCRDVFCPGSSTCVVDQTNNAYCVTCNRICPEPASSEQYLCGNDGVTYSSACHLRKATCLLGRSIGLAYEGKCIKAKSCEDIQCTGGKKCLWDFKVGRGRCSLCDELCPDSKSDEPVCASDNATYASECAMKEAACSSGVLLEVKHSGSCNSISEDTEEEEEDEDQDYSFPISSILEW
Chain of Albumin (Bos taurus) (P02769 whole entry, looked up): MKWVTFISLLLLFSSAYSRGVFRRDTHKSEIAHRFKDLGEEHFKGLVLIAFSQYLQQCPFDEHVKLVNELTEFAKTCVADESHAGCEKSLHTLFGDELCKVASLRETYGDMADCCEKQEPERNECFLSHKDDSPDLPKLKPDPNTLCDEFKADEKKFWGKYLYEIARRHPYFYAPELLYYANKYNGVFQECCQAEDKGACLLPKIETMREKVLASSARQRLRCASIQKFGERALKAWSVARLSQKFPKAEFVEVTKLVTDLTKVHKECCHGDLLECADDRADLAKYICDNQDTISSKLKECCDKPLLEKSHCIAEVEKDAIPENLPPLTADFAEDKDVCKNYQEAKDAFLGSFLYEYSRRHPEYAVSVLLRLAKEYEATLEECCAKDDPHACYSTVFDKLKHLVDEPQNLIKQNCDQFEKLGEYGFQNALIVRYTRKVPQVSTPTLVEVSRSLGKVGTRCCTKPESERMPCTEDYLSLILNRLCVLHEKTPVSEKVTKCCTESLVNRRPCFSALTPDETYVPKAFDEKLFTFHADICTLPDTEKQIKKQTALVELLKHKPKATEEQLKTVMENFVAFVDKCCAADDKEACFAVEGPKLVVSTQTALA
Chain of Concanavalin-A (Canavalia ensiformis) (P02866 whole entry, looked up): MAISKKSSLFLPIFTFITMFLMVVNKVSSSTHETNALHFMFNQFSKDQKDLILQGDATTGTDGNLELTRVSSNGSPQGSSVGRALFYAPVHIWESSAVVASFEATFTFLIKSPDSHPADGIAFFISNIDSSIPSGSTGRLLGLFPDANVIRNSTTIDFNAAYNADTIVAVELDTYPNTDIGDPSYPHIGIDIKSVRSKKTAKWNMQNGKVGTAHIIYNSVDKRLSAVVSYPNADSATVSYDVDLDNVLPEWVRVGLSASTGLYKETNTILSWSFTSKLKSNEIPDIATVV
Chain of Focal adhesion kinase 1 (Homo sapiens) (Q05397 whole entry, looked up): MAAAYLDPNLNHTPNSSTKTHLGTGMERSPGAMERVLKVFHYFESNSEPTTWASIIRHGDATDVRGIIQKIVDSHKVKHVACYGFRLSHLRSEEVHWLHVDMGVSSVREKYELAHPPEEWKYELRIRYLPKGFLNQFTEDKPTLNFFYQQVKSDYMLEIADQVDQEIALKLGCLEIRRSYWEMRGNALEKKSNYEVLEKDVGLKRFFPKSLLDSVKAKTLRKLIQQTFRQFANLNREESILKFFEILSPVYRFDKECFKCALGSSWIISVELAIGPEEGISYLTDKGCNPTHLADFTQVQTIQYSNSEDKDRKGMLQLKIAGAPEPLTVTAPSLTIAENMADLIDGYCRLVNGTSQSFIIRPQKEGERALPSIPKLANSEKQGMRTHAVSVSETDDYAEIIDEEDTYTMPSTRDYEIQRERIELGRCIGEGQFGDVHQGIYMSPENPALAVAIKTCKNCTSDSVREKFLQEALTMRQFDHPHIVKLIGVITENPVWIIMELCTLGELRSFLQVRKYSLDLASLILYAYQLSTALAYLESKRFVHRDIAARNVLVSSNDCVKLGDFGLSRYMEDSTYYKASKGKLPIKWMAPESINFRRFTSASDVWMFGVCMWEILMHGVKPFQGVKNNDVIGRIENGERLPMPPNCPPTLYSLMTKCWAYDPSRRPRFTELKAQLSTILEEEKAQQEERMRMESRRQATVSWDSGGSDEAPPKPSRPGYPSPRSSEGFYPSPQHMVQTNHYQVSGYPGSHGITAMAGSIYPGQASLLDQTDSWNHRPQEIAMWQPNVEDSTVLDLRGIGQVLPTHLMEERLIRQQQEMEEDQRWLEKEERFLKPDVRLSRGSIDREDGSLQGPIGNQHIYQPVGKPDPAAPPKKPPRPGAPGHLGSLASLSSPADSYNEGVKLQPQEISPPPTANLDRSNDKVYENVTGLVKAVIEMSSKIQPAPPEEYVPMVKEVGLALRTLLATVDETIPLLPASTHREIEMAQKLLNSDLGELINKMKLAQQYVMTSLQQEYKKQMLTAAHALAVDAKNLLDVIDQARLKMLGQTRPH
Chain of Fibroblast growth factor 2 (Homo sapiens) (P09038 whole entry, looked up): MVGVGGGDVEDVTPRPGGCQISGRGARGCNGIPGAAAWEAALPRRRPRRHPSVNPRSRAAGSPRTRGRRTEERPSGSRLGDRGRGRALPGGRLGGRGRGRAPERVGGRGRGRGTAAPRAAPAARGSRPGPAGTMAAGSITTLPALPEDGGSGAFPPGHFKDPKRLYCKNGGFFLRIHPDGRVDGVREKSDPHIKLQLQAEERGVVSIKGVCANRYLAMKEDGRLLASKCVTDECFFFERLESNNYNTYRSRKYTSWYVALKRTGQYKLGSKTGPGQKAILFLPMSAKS

SMILES | composite z-score [1] | composite Z-score [2] | composite z-score [3] | composite z-score [4] | composite z-score [5] | composite z-score [6] | composite z-score [7] | composite z-score [8] | composite z-score [9] | composite z-score [10] | composite z-score [11] | composite z-score [12] | composite z-score [13] | composite z-score [14] | composite z-score [15] | composite z-score [16] | z-score [17] | composite z-score [18] | composite z-score [19] | z-score [20]
CN(C)CCCC[C@@H]1NC(=O)[C@@H]2C[C@H](C(=O)NCCCCCN)[C@H](c3cccc(OCCO)c3)N2C1=O | 0.49 | 0.932 (inactive) | 0.423 | -0.14 | 0.727 | 0.482 | 1.27 | 1.33 | 0.495 | 1.21 | 2.76 | 1.05 | -0.155 | 0.851 | 1.08 | 1.25 | 2.13 | 0.908 | 0.632 | -1.6 (inactive)
CC(C)[Si](C#CCCc1ccccc1)(O[C@H](c1ccccc1)c1cn(Cc2ccccc2)nn1)C(C)C | 0.246 | 0.546 (inactive) | 0.073 | -0.115 | 0.204 | 1.12 | 0.0218 | 1.02 | 0.721 | 0.949 | 0.269 | 1.09 | 0.104 | 0.642 | 0.709 | 0.368 | 0.26 | 0.919 | 0.782 | 0.898 (inactive)
C=C(C)[C@@H]1CC=C(C(O)C2C=CC3C(=O)N(c4ccccc4)C(=O)C3N2Nc2ccc([N+](=O)[O-])cc2)CC1 (stereo not given in full) | 0.83 | 0.115 (inactive) | 0.0254 | 0.09 | 0.558 | 2.92 | 0.22 | 1.32 | 0.077 | 0.246 | 0.594 | 1.27 | 0.0881 | 0.995 | 1.15 | 0.269 | -1.55 | 1.41 | 0.963 | 0.158 (inactive)
[N-]=[N+]=Nc1ccccc1[C@@H]1OC(c2ccc(OCCCO)cc2)=N[C@]1(CCS(=O)(=O)c1ccccc1)C(=O)NCC(O)CO (stereo not given in full) | 0.91 | 0.339 (inactive) | -0.023 | 0.014 | 0.564 | 2.5 | 0.649 | 0.885 | -0.165 | 0.998 | 0.592 | 0.794 | 0.131 | 0.911 | 0.518 | -0.0365 | -0.298 | -0.285 | 1.02 | -9.87 (active)
COc1ccc([Si](C)(C)[C@@H]2[C@@H](CC(=O)N(CCO)Cc3ccccc3)O[C@]3(C(=O)N(Cc4ccc(I)cc4)c4ccccc43)[C@H]2C)cc1 | -0.596 | 0.317 (inactive) | 0.456 | 0.02 | 0.414 | 0.568 | 0.965 | 0.793 | 1.36 | 0.817 | 1.9 | 0.32 | 0.385 | 0.391 | 1.49 | 1.66 | -0.472 | 1.53 | -0.0349 | 0.249 (inactive)
O=C(NCCN1CCOCC1)[C@@H]1c2ccccc2C(=O)N(Cc2ccccc2C(F)(F)F)[C@H]1c1ccc(CO)cc1 | 0.0089 | -0.141 (inactive) | -0.425 | -0.108 | 0.341 | -0.0272 | 2.49 | 1.29 | -0.93 | 0.0882 | -1.48 | 0.0783 | -0.331 | -0.676 | -0.2 | -0.0425 | 2.63 | -1.24 | 0.708 | -0.676 (inactive)
Cc1ccccc1C(O)C1C=CC2C(=O)N(c3ccccc3)C(=O)C2N1Nc1ccccc1 (stereo not given) | 0.944 | 0.738 (inactive) | 0.312 | -0.0485 | 0.781 | 2.94 | 0.0139 | 1.29 | -0.147 | 1.14 | 1.53 | 1.25 | 0.969 | 1.03 | 1.3 | 0.0635 | -0.128 | 0.55 | 1.33 | -0.818 (inactive)
O=C1C2C=CC(C(O)c3cccs3)N(Nc3ccc([N+](=O)[O-])cc3)C2C(=O)N1c1ccccc1 (stereo not given) | 0.523 | -0.506 (inactive) | 0.0105 | -0.0694 | 0.759 | 2.08 | 0.218 | 0.909 | 0.0721 | 0.585 | 0.482 | 1.11 | 0.894 | 0.697 | 0.337 | -0.105 | -0.908 | -0.457 | 0.844 | 1.1 (inactive)
COC(=O)[C@@]1(Cc2ccc(OC)cc2)[C@H]2c3cc(C(=O)N(C)C)[nH]c3C[C@H]2CN1C(=O)c1ccccc1 | 0.0277 | 0.184 (inactive) | -0.0477 | 0.013 | 0.742 | 0.1 | -0.106 | -1.13 | -0.372 | 0.0575 | 0.279 | -0.154 | 0.0999 | 0.804 | -0.205 | -0.738 | 0.638 | -0.275 | 0.895 | 0.0806 (inactive)
O=C1NC(=O)C2C1C=CC(C(O)c1ccc(B(O)O)cc1)N2Nc1ccc(Cl)cc1Cl (stereo not given) | 0.0179 | 0.168 (inactive) | 0.0864 | 0.119 | 0.753 | 0.546 | -0.11 | -0.597 | 0.0005 | 0.423 | 0.207 | -0.213 | 0.265 | 0.824 | 0.529 | -0.514 | -0.711 | -0.382 | 0.641 | -0.63 (inactive)
O=C1C[C@@](C(=O)O)(c2ccc([N+](=O)[O-])cc2)[C@@H](c2ccc(CO)cc2)N1C1CCCCC1 | 0.88 | 0.628 (inactive) | 0.204 | -0.0029 | 0.508 | 2.02 | 0.281 | 1.34 | 0.0583 | 1.05 | 1.82 | 1.23 | 0.54 | 0.953 | 1.01 | 0.26 | 0.57 | 0.312 | 0.92 | -1.81 (inactive)
